# Measurements taken from PubChem BioAssay (NCI).
# Compounds without any hit were thinned out: in the full panel of roughly 79,000, 15% have a hit. Calls of active or inactive are those of the source. Rule as the data show it: active = growth inhibition above about 70%; inactive = the rest.
# Test: NCI Yeast Anticancer Drug Screen. Data for the rad14 strain (AID 159);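 also: 0% = growth of vehicle-treated control cultures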
# Conditions: S. cerevisiae rad14 strain growth inhibition; at 33.0 µM; hits give high values
# Outline: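 Screen for anticancer potential: a yeast strain altered in DNA damage repair is grown with compound, and reduced growth is quantified against vehicle controls.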
row,SMILES,growth inhibition
1,CC(=O)[O][Bi]([c]1ccccc1)[c]1ccccc1,95% (active)
2,CC1=C(SCCO)C(=O)c2ccccc2C1=O,17% (inactive)
3,C/C(=N\O)C1CC2C=C(C#N)C1N(Cc1ccccc1)C2 (configuration not stated),1% (inactive)
4,CC(Br)C(=O)c1ccc2cc(Br)c3ccccc3c2c1 (configuration not stated),-5% (inactive)
5,Nc1nc(-c2cccnc2)cc(-c2cc(-c3cccnc3)nc(N)n2)n1,0% (inactive)
6,CC(C)=CC(=O)O[C@@H]1CC(C)(C)CC2C3=CCC4[C@]56CC[C@](O)(OC5)C(C)(C)C6CC[C@@]4(C)C3(C)CC[C@]21C(=O)O (some centres not stated),78% (active)
7,CCC(C)COC(=O)c1ccc(N=Cc2ccc(C=Nc3ccc(C(=O)OCC(C)CC)cc3)cc2)cc1 (configuration not stated),2% (inactive)
8,Oc1cccc2c(Cl)ccnc12,96% (active)
9,O=C(O)c1cccc(-c2c3ccc(=O)cc-3oc3cc(O)ccc23)c1,71% (active)
10,CN(CCc1ccccn1)c1ccc2c(c1)Cc1ccccc1-2,37% (inactive)
11,Cc1cc(S(=O)(=O)/N=C(/NN)NNc2cccc(C(F)(F)F)n2)c(S)cc1Cl,-1% (inactive)
12,O=C1C2C(C(=O)N1c1ccc(OCc3ccccc3)cc1)C1c3ccccc3C2C2CCCCN21 (configuration not stated),35% (inactive)
13,Nc1ccccc1CC(O)C(=O)O (configuration not stated),91% (active)
14,O=C(O)C1CCCCC1c1c2ccc(=O)c(O)c-2oc2c(O)c(O)ccc12 (configuration not stated),19% (inactive)
15,Cc1ccc2ccc(O)cc2c1,-25% (inactive)
16,O=C1C(=O)c2ccccc2C=C1[N+](=O)[O-],37% (inactive)
17,COC(=O)c1ccc(NCC2=CC(=O)C=CC2=O)cc1O,98% (active)
18,C(CCSC1=NCCN1)CSC1=NCCN1 (tested in a mixture with another compound),99% (active)
19,N#Cc1c(N)[nH]c2ccc(Sc3ccccc3)cc12,95% (active)
20,CCNc1nnc(CSc2nc(-c3ccccc3)c(-c3ccccc3)[nH]2)s1,58% (inactive)
21,CC[C@@]1(O)C(=O)OCc2c1cc1n(c2=O)Cc2cc3c(N)cccc3nc2-1,-24% (inactive)

# Same assay, conditions: S. cerevisiae rad14 strain growth inhibition; at 100.0 µM; hits give high values
row,SMILES,growth inhibition
1,S=C(S)NN1CCOCC1,52% (inactive)
2,COc1cc2c3c(cccc3c1)C(=O)N(CCN(C)C)C2=O,-14% (inactive)
3,COC(=O)C1=C(C)NC(C)=C(C(=O)OCCCN2CCC(c3ccccc3)(c3ccccc3)CC2)C1c1cccc([N+](=O)[O-])c1 (configuration not stated),89% (active)
4,c1ccc2c(c1)Oc1cccc3cccc-2c13,39% (inactive)
5,CN(C)CCOc1ccc2c(c1)C/C(=C/c1ncc([N+](=O)[O-])n1C)C2=O,97% (active)
6,Cc1ccc(CCC2=CCCc3c2ccc2ccccc32)cc1,13% (inactive)
7,CNC(=O)OCc1c(COC(=O)NC)c(-c2ccc(Cl)c(Cl)c2)n2c1CCC2,98% (active)
8,Clc1ccccc1C1OC1c1ccccc1Cl (configuration not stated),-9% (inactive)
9,O=[N+]([O-])c1cc(CCl)ccc1CCl,97% (active)
10,O=C1C=CC(=O)c2c(O)c(Nc3ccc(OC(F)(F)F)cc3)c(Cl)c(O)c21,92% (active)
11,S=c1[nH]nc(Nc2ccc(Cl)cc2)s1,96% (active)
12,Cn1ccnc1Oc1ccc(Cl)cc1,98% (active)
13,BrCc1cccc2ccc3cccc(CBr)c3c12,2% (inactive)
14,O=C1c2ccccc2-c2nc3ccccc3nc21,46% (inactive)
15,CCCCCCCCCCCCCCCCCCNC,75% (active)
16,Oc1ccc(NCn2c(=S)sc3ccccc32)cc1,98% (active)
17,O=C1C2CC[C@@H]3C(=O)C(Cl)(Cl)[C@@H]3CCC2C1(Cl)Cl (some centres not stated),22% (inactive)
18,CC[n+]1ccc2c(C)c3[nH]c4ccc(O)cc4c3c(C)c2c1,-10% (inactive)
19,Cc1ccc(-n2cc(-c3ccc(Cl)cc3)c(C#N)c2N)cc1,5% (inactive)
20,CC(=O)[O][Bi]([c]1ccccc1)[c]1ccccc1,96% (active)
21,CC1=C(SCCO)C(=O)c2ccccc2C1=O,20% (inactive)
22,C/C(=N\O)C1CC2C=C(C#N)C1N(Cc1ccccc1)C2 (configuration not stated),7% (inactive)
23,CC(Br)C(=O)c1ccc2cc(Br)c3ccccc3c2c1 (configuration not stated),17% (inactive)
24,Nc1nc(-c2cccnc2)cc(-c2cc(-c3cccnc3)nc(N)n2)n1,-1% (inactive)
25,CC(C)=CC(=O)O[C@@H]1CC(C)(C)CC2C3=CCC4[C@]56CC[C@](O)(OC5)C(C)(C)C6CC[C@@]4(C)C3(C)CC[C@]21C(=O)O (some centres not stated),84% (active)
26,CCC(C)COC(=O)c1ccc(N=Cc2ccc(C=Nc3ccc(C(=O)OCC(C)CC)cc3)cc2)cc1 (configuration not stated),11% (inactive)
